Sampled rows, rich in hits. Any-hit rate of the full collection: about 21%.
HCV inh = qHTS Assay for Inhibitors of Hepatitis C Virus (HCV); 340,000 compounds, 3.4% hits; Huh7.5.1 HCVcc-Cre infection, luciferase reporter, 44 h; AID 651820, 2012; Potency, µM (highest dose often 41.8 µM), without a hit: top-dose activity change, negative = inhibition, usual class: inhibitors; note: potency is the fitted concentration of half-maximal effect; % is set by controls: 0 for no effect and ±100 for the full control effect
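1,000 cells/well; 4 h culture; + compound; + HCVcc-Cre (~0.5 moi); 44 h; luciferase substrate, RT 15 min; read 15 sec.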
Pf growth 96h = Primary qHTS for delayed death inhibitors of the malarial parasite plastid, 96 hour incubation. AID 504834, 2011. 320,000 compounds, 6.9% hits. P. falciparum luciferase reporter growth, 96 h. Potency, µM (top dose mostly 28.7 µM), for the others: top-dose activity change, negative = inhibition, usual class: inhibitors; note: potency is the fitted concentration of half-maximal effect; % is set by controls: 0 for no effect and ±100 for the full control effect
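Luminescence readout: decreased luciferase signal marks inhibited growth of reporter-expressing P. falciparum in infected red cells (2% hematocrit, 0.05% parasitemia final), exposed to compound two generations (96 h, 37 C, 5% CO2).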
CHX counter = Cycloheximide Counterscreen for Small Molecule Inhibitors of Shiga Toxin; cell reporter, cycloheximide protein synthesis inhibition counterscreen; 300,000 compounds, 12% hits; max response, %; AID 2314, 2010; in the data active = max response mostly above about 13%, no sharp cut-off; inactive = mostly below about 14%; note: read at 38.3 µM for the half of the compounds with a filed dose; 0% is about no effect
AMA1-RON2 inh = qHTS for Inhibitors of AMA1-RON; Towards Development of Antimalarial Drug Lead: Primary Screen. 360,000 compounds, 0.2% hits. Plasmodium falciparum AMA1 (3D7) - RON2 peptide interaction. AlphaScreen AMA1-biotinylated RON2 peptide binding. Potency, µM (top dose mostly 58.2 µM), inactives show at the highest dose activity change, negative = inhibition, usual class: inhibitors;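 note: potency is the fitted concentration of half-maximal effect; 0% = vehicle wells and -100% = peptide control; nearly all actives have a fitted effect of over 45% in size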
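AMA1 (3D7) with his tag at 25 nM final met compounds first, then biotinylated RON2 peptide at 25 nM; detection used donor plus acceptor beads, 10 µg/mL apiece, read by AlphaScreen after 30 min at room temperature.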
Shiga toxin inh = A qHTS for Small Molecule Inhibitors of Shiga Toxin. Vero cells, Shiga toxin protein synthesis inhibition reporter. inhibition, % at 38.7 µM. 290,000 compounds, 9.2% hits; in the data active = inhibition mostly above about 28%, no sharp cut-off; inactive = mostly below about 43%; note: 0% is about no effect
Pf growth 48h = Primary qHTS for delayed death inhibitors of the malarial parasite plastid, 48 hour incubation | AID 504832, 2011 | Potency, µM (doses to about 28.7 µM), inactives show at the highest dose activity change, negative = inhibition, actives largely listed as inhibitors | P. falciparum luciferase growth in erythrocytes, 48 h | 310,000 compounds, 5.9% hits; note: potency is the fitted concentration of half-maximal effect; % is set by controls: 0 for no effect and ±100 for the full control effect
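Compounds are pin-transferred into medium, infected erythrocytes (2% hematocrit, 0.1% parasitemia final) are added, and plates sit one parasite generation at 37 C in 5% CO2. Detection reagent is then added and luminescence measured.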
* marks the source's active call; other numbers are inactive results; i = inactive; ? = inconclusive; · = no result shown; [ ] = remark or other dose. Unless noted, calls come from the whole dose curve; as a rule, active = well fitted curve in the direction sought with a large enough effect; inconclusive = small, poorly fitted or top-dose-only effect, or another doubt; inactive = no such curve, though single readings can be large; an effect the other way counts as inactive or inconclusive.

SMILES | HCV inh | Pf growth 96h | CHX counter | AMA1-RON2 inh | Shiga toxin inh | Pf growth 48h
Cc1ccc(OCC(=O)Nc2cccnc2Cl)cc1C | -10% | 20% | 18* | 2% | 58* | 36%
CCc1ccc(OCC(=O)Nc2ccc(S(=O)(=O)Nc3ccccn3)cc2)cc1 | 4% | -9% | -3 | 18% | -4 | -19%
COc1ccc(CN(C(=O)c2cc3ccccc3oc2=O)C2CCCCC2)cc1OC | 20% | ? | 48* | 5% | 65* | ?
COc1ccc(Cl)cc1NC(=S)N(Cc1cccnc1)Cc1ccco1 | ? | -8% | 1 | -10% | 22 | 10µM*
COc1ccc2c(=O)c3ccccc3oc2c1 | ? | 94% | 33* | 13% | 42* | 115%
Cc1cc(NC(=O)Cc2ccccc2)no1 | 22% | ? | -1 | -13% | -11 | -9%
Cc1c(C(=O)NN2CCCCC2)nn(-c2ccc(Cl)cc2Cl)c1-c1ccc(Cl)cc1 | · | 8.5µM* | · | · | · | ?
COC(=O)C(N)CCCCN (configuration not stated) | 9% | · | · | 8% | · | ·
CCOC(=O)c1sc2cccc(F)c2c1N | -6% | ? | 25* | 68% | 25* | -5%
CCNC(=O)NC(=O)COc1ccccc1C#N | -2% | · | 36* | 0% | 81* | 77%
O=C(NCC1CCCN(C(=O)c2cscn2)C1)c1ccc(-c2ccccc2)cc1 (configuration not stated) | ? | ? | 8 | 10% | 7 | ?
CCCCOc1ccc(C(=O)N=c2sccn2C)cc1OC | -12% | 69% | 44* | -13% | 65* | 87%
Cc1ccccc1-n1c(C)cc(/C=C2/C(=N)N3C(c4ccccc4)=CSC3=NC2=O)c1C | ? | ? | 8 | -20% | 17 | -3%
CNC(=S)NNC(=O)c1cccs1 | 3% | 11% | -2 | 40% | 22 | 14%
COc1ccc(-n2nc(C(=O)NCC(=O)N3CCCC3)c3ccccc3c2=O)cc1Cl | 12% | ? | -2 | -3% | 2 | 0%
COc1ccccc1CN(C)C(=O)c1cccc(S(=O)(=O)N2CCCc3ccccc32)c1 | 10µM* | 9.3µM* | · | -16% | · | 7.4µM*
CCc1nnc(NC(=O)c2ccc(S(=O)(=O)N3CCc4ccccc4C3)cc2)s1 | 9% | 27% | -1 | 1% | -17 | -6%
O=C(CSc1nnc2scc(-c3ccccc3)n12)Nc1ccc2c(c1)OCCO2 | 0% | · | -1 | -12% | -2 | -10%
N#C/C(=C/c1ccc(N2CCOCC2)o1)c1ccc(Cl)cc1 | -13% | 218% | 36* | -22% | 37 | 160%
COc1ccc2[nH]c(=O)c(CN(CC3CCCO3)C(=S)Nc3cccc(C)c3)cc2c1 (configuration not stated) | ? | 25% | -1 | -5% | -8 | ?
CC[C@]12c3[nH]c4cc(-c5ccco5)ccc4c3CCN1C(=O)[C@@H](CC(=O)NC/C=C(\C)CCC=C(C)C)C[C@@H]2C(=O)N1CCN(C(=O)c2ccco2)CC1 | 13µM* | · | · | -25% | · | ·
COc1cccc(CN2CCC2(C)C(=O)Nc2cccc(Oc3ccccc3)c2)c1F (configuration not stated) | · | · | · | -2% | · | ·
COc1cc(C(=O)NCC2(N(C)C)CCCCC2)ccc1OCc1ccccc1 | ? | 9.3µM* | -5 | 16% | -4 | ?
Cc1cccn2cc(-c3c[nH]c4ccccc34)nc12 | -15% | ? | 41* | -13% | 122* | ?
O=S(=O)(c1c(Cl)cc(Br)cc1Cl)N1CCN(C(=S)NC2CC2)CC1 | 25µM* | · | · | 17% | · | ·
SMILES | HCV inh | Pf growth 96h | CHX counter | AMA1-RON2 inh | Shiga toxin inh | Pf growth 48h
Cc1nc(C(C)NC(=O)c2ccc(OC3CCN(Cc4ccccn4)CC3)cc2)c(C)s1 (configuration not stated) | 4% | 12% | -1 | 61% | -3 | ?
O=C(NCCCn1ccnc1)c1cccc(Cl)c1 | 23% | -7% | -4 | 0% | -4 | -8%[0.00184 µM]
CNC[C@H]1OCCCC[C@H](C)Oc2ccc(NC(=O)CCCN(C)C)cc2C(=O)N([C@H](C)CO)C[C@@H]1C | · | · | · | -8% | · | ·
COc1ccc(C2C(C(=O)O)CCC(=O)N2c2ccc(C)cc2)cc1OC (configuration not stated) | 23% | 36% | -1 | -3% | 1 | 0%
O=C(CSc1nc2nn(-c3ccccc3)c(=O)c-2c2n1CCCCC2)c1ccc(O)c(O)c1 | ? | ? | · | -15%[11.6 µM] | · | 9.3µM*
CC(=O)N(CCc1ccccc1)c1ccc2c(c1)C1CC2CCN1C(=O)OCc1ccccc1 (configuration not stated) | · | · | · | -15% | · | ·
CCOc1ccc(N2C=Nc3ccc(OCC)cc3C2)cc1 | ? | ? | 14* | -3% | 48* | ?
CN(C(=O)c1ccc(NC(=O)Cc2cccc(NC(=O)C3CCCN(C(=O)CCc4ccccc4)C3)c2)cc1)C1CCCC1 (configuration not stated) | ? | ? | · | -2% | · | 0.12µM*
COC(=O)c1ccc(C(=O)N2CCCC(CNC(=O)c3ccccc3Cl)C2)cc1 (configuration not stated) | -11% | 1% | 13* | 12% | 69 | 36%
CSCc1c(C(=O)Nc2ccccc2N2CCOCC2)oc2ccccc12 | -6% | -113% | · | -1% | · | 12µM*
CN1CCN(C(=O)C(=O)c2cn(CC(=O)N3CCOCC3)c3ccccc23)CC1 | · | · | · | -5% | · | ·
Cc1sc(NC(=O)C2CCCO2)c(C#N)c1C (configuration not stated) | 6% | · | 15* | 19% | 23 | 60%
CC1(C(=O)NS(=O)(=O)c2cccs2)CCN1C(=O)CC1CCCCC1 (configuration not stated) | · | · | · | -4% | · | ·
O=c1[nH]c2cc(F)ccc2c2ccc(F)cc12 | -28% | · | · | -14% | · | ·
CC1(C(=O)NS(=O)(=O)c2cccs2)CCN1C(=O)Cc1ccccc1 (configuration not stated) | · | · | · | -5% | · | ·
CC(Sc1nnc(Cc2cccs2)n1C)C(=O)Nc1ccc(C(N)=O)cc1 (configuration not stated) | -1% | -3% | · | -2% | · | ?
Cc1ccc(CNC(=O)C2CCN(S(=O)(=O)c3c(C)noc3/C=C/c3ccco3)CC2)cc1 | -18% | 6.6µM* | 5 | -6% | 9 | ·
CCn1c(SCC(=O)Nc2ccc(C)cc2)nnc1-c1ccc(O)cc1 | -26% | 2.6µM* | -2 | 27% | -11 | ?
CC(=O)Nc1nc(-c2ccc3c(c2)CCN3C(=O)C2CC2)c(C)s1 | -29% | -2% | 7 | 15% | 14 | -7%
CCc1cc(C(=O)Nc2ccc(C)cc2Br)cs1 | -26% | i | 57* | 3% | 71* | i
CCOC(=O)N1CCC(NCCNC(=O)c2ccc(F)c(F)c2)CC1 | 16% | 49% | · | -1% | · | 10%

Bioassay records deposited in PubChem BioAssay by National Center for Advancing Translational Sciences (NCATS).
